Results as given in PubChem BioAssay AID1159580 (chemical genetic matrix, 2015).
Where “and” joins values, the source holds several entries; their conditions need not be identical. Identical values can stand only once. About 2,000 (36%) of roughly 5,500 compounds were called active. Inconclusive results (about 18%) are left out. Rule as the data show it: active = normalized growth mostly below about 0.91 (no sharp cut-off); inconclusive = no clear call, values can overlap the other calls; inactive = mostly above about 0.92. The list shows a part of the results.

Test: chemical genetic growth profiling, strain panel (AID 1159580);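 also: tested at 20 µM; growth read once vehicle control cultures reached saturation at 30 °C; 1 = growth at the plate median or of vehicle wells; lower values mean less growth of the strain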
Settings: S. cerevisiae deletion strains, growth OD

Measured: normalized growth

COc1cc(O)c(C(C)=O)c(OC)c1
inactive: locus YAL013W, strain DEP1, stronger effect = lower value 1.02 | locus YAL021C, strain ccr4, stronger effect = lower value 1.01 | locus YAL026C, strain drs2, stronger effect = lower value 0.968 | locus YAL030W, strain snc1, stronger effect = lower value 1 | locus YBL061C, strain skt5, stronger effect = lower value 0.992 | locus YBR009C, strain hhf1, stronger effect = lower value 0.957 | locus YBR021W, strain FUR4, stronger effect = lower value 1.02 | locus YBR023C, strain chs3, stronger effect = lower value 0.995 | locus YBR171W, strain sec66, stronger effect = lower value 0.993 | locus YBR229C, strain ROT2, stronger effect = lower value 1.01 | locus YBR231C, strain swc5, stronger effect = lower value 0.994 | locus YBR279W, strain paf1, stronger effect = lower value 1 | locus YCL011C, strain gbp2, stronger effect = lower value 0.99 | locus YCL016C, strain dcc1, stronger effect = lower value 1.01 | locus YCL029C, strain bik1, stronger effect = lower value 1.01 | locus YCL061C, strain MRC1, stronger effect = lower value 0.965 | locus YCL069W, strain vba3, stronger effect = lower value 1 | locus YCR088W, strain abp1, stronger effect = lower value 0.993 | locus YDL005C, strain med2, stronger effect = lower value 1.03 | locus YDL035C, strain GPR1, stronger effect = lower value 1.04 | locus YDL040C, strain nat1, stronger effect = lower value 0.999 | locus YDL074C, strain BRE1, stronger effect = lower value 1.04 | locus YDL101C, strain DUN1, stronger effect = lower value 1.01 | locus YDL134C, strain PPH21, stronger effect = lower value 0.999 | locus YDL185W, strain tfp1, stronger effect = lower value 0.992 | locus YDL192W, strain arf1, stronger effect = lower value 1.01 | locus YDR001C, strain nth1, stronger effect = lower value 0.996 | locus YDR069C, strain doa4, stronger effect = lower value 1.03 | locus YDR101C, strain arx1, stronger effect = lower value 1 | locus YDR137W, strain rgp1, stronger effect = lower value 1.03 | locus YDR150W, strain NUM1, stronger effect = lower value 0.982 | locus YDR159W, strain sac3, stronger effect = lower value 0.936 | locus YDR162C, strain NBP2, stronger effect = lower value 1.05 | locus YDR297W, strain sur2, stronger effect = lower value 1.01 | locus YDR318W, strain mcm21, stronger effect = lower value 1 | locus YDR334W, strain swr1, stronger effect = lower value 1 | locus YDR335W, strain msn5, stronger effect = lower value 1.01 | locus YDR388W, stronger effect = lower value 1 | locus YDR392W, strain spt3, stronger effect = lower value 0.842 | locus YDR502C, strain sam2, stronger effect = lower value 0.983 | locus YEL003W, strain gim4, stronger effect = lower value 0.984 | locus YEL037C, strain rad23, stronger effect = lower value 0.998 | locus YEL061C, strain CIN8 (second series), stronger effect = lower value 1 | locus YEL061C, strain CIN8, stronger effect = lower value 1.01 | locus YER015W, strain faa2, stronger effect = lower value 1.01 | locus YER016W, strain bim1, stronger effect = lower value 1 | locus YER110C, stronger effect = lower value 0.982 | locus YER111C, strain swi4, stronger effect = lower value 1 | locus YER155C, strain BEM2, stronger effect = lower value 1.01 | locus YER167W, strain BCK2, stronger effect = lower value 1.01 | locus YFR010W, strain ubp6, stronger effect = lower value 0.999 | locus YGL078C, strain dbp3, stronger effect = lower value 0.991 | locus YGL086W, strain mad1, stronger effect = lower value 0.988 | locus YGL167C, strain pmr1, stronger effect = lower value 1.01 | locus YGL173C, strain kem1, stronger effect = lower value 0.988 | locus YGL227W, strain vid30, stronger effect = lower value 0.997 | locus YGL240W, strain doc1, stronger effect = lower value 0.916 | locus YGL248W, strain PDE1, stronger effect = lower value 0.996 | locus YGL253W, strain hxk2, stronger effect = lower value 0.984 | locus YGR078C, strain PAC10, stronger effect = lower value 0.989 | locus YGR135W, strain pre9, stronger effect = lower value 0.957 | locus YGR252W, strain gcn5, stronger effect = lower value 0.921 | locus YHR013C, strain ard1, stronger effect = lower value 1.01 | locus YHR027C, strain rpn1, stronger effect = lower value 1.01 | locus YHR030C, strain SLT2, stronger effect = lower value 1.01 and 0.966 | locus YHR079C, strain IRE1 (second series), stronger effect = lower value 1 | locus YHR079C, strain IRE1, stronger effect = lower value 0.965 | locus YHR094C, strain hxt1, stronger effect = lower value 0.993 | locus YHR129C, strain ARP1, stronger effect = lower value 1.02 | locus YHR142W, strain chs7, stronger effect = lower value 0.929 | locus YHR200W, strain rpn10, stronger effect = lower value 0.98 | locus YIL066C, strain RNR3, stronger effect = lower value 1.02 | locus YIL073C, strain SPO22, stronger effect = lower value 0.967 | locus YIL125W, strain kgd1, stronger effect = lower value 1 | locus YIR030C, strain dcg1, stronger effect = lower value 0.997 | locus YJL092W, strain hpr5, stronger effect = lower value 0.992 | locus YJL095W, strain BCK1 (second series), stronger effect = lower value 0.996 | locus YJL095W, strain BCK1, stronger effect = lower value 1.02 and 0.967 | locus YJL115W, strain asf1, stronger effect = lower value 1.01 | locus YJL129C, strain trk1, stronger effect = lower value 0.995 | locus YJL134W, strain LCB3, stronger effect = lower value 1 | locus YJL154C, strain vps35, stronger effect = lower value 1.01 | locus YJL164C, strain tpk1, stronger effect = lower value 0.976 | locus YJL166W, strain qcr8, stronger effect = lower value 0.978 | locus YJL168C, strain set2, stronger effect = lower value 0.993 | locus YJL187C, strain SWE1 (second series), stronger effect = lower value 1.01 | locus YJL187C, strain SWE1, stronger effect = lower value 1 | locus YJR066W, strain TOR1, stronger effect = lower value 0.89 | locus YKL009W, strain mrt4, stronger effect = lower value 1.02 | locus YKL068W, stronger effect = lower value 0.99 | locus YKL085W, strain MDH1 (second series), stronger effect = lower value 1.01 | locus YKL085W, strain MDH1, stronger effect = lower value 1.01 | locus YKL160W, strain elf1, stronger effect = lower value 0.986 | locus YKL190W, strain CNB1, stronger effect = lower value 1.01 | locus YKR001C, strain vps1, stronger effect = lower value 0.998 | locus YKR026C, strain gcn3, stronger effect = lower value 0.994 | locus YKR091W, strain srl3, stronger effect = lower value 0.998 | locus YLL001W, strain dnm1, stronger effect = lower value 0.992 | locus YLL026W, stronger effect = lower value 0.992 | locus YLL041C, strain sdh2, stronger effect = lower value 0.998 | locus YLR027C, strain aat2, stronger effect = lower value 0.987 | locus YLR039C, strain RIC1, stronger effect = lower value 1.1 | locus YLR058C, strain SHM2, stronger effect = lower value 1.02 | locus YLR102C, strain apc9, stronger effect = lower value 0.992 | locus YLR113W, strain HOG1, stronger effect = lower value 0.955 | locus YLR221C, strain rsa3, stronger effect = lower value 0.971 | locus YLR258W, strain gsy2, stronger effect = lower value 0.982 | locus YLR262C, strain YPT6 (second series), stronger effect = lower value 1.01 | locus YLR262C, strain YPT6, stronger effect = lower value 1.15 | locus YLR268W, strain sec22, stronger effect = lower value 1.01 | locus YLR320W, strain mms22, stronger effect = lower value 0.972 | locus YLR330W, strain CHS5, stronger effect = lower value 1.01 | locus YLR342W, strain FKS1, stronger effect = lower value 1.01 | locus YLR357W, strain rsc2, stronger effect = lower value 1.01 | locus YLR370C, strain arc18, stronger effect = lower value 1 | locus YLR371W, strain rom2, stronger effect = lower value 0.975 | locus YLR384C, strain iki3, stronger effect = lower value 1.01 | locus YLR418C, strain cdc73, stronger effect = lower value 0.998 | locus YML016C, strain PPZ1, stronger effect = lower value 1 | locus YML032C, strain rad52, stronger effect = lower value 1.01 | locus YML120C, strain ndi1, stronger effect = lower value 0.99 | locus YML124C, strain tub3, stronger effect = lower value 0.988 | locus YMR058W, strain fet3, stronger effect = lower value 0.972 | locus YMR078C, strain ctf18, stronger effect = lower value 0.98 | locus YMR125W, strain sto1, stronger effect = lower value 1.06 | locus YMR129W, stronger effect = lower value 1.01 | locus YMR205C, strain PFK2, stronger effect = lower value 1 | locus YMR223W, strain ubp8, stronger effect = lower value 0.989 | locus YMR231W, strain pep5, stronger effect = lower value 1.02 | locus YMR307W, strain GAS1, stronger effect = lower value 1.02 | locus YNL067W, strain RPL9B, stronger effect = lower value 1 | locus YNL071W, strain lat1, stronger effect = lower value 0.985 | locus YNL128W, strain TEP1, stronger effect = lower value 1.03 | locus YNL153C, strain GIM3, stronger effect = lower value 1.02 | locus YNL183C, strain NPR1, stronger effect = lower value 0.918 | locus YNL209W, strain ssb2, stronger effect = lower value 1 | locus YNL233W, strain BNI4, stronger effect = lower value 1.03 | locus YNL248C, strain rpa49, stronger effect = lower value 0.969 | locus YNL250W, strain rad50, stronger effect = lower value 0.99 | locus YNL271C, strain bni1, stronger effect = lower value 0.985 | locus YNL298W, strain CLA4, stronger effect = lower value 1 | locus YNL307C, strain MCK1, stronger effect = lower value 0.978 | locus YNL322C, strain KRE1 (second series), stronger effect = lower value 1.01 | locus YNR049C, strain mso1, stronger effect = lower value 1.01 | locus YNR052C, strain pop2, stronger effect = lower value 0.988 | locus YOL006C, strain TOP1, stronger effect = lower value 1.06 | locus YOL012C, strain htz1 0.925 | locus YOL147C, strain pex11, stronger effect = lower value 1 | locus YOR001W, strain rrp6, stronger effect = lower value 0.959 | locus YOR061W, strain CKA2, stronger effect = lower value 1.03 | locus YOR069W, strain VPS5, stronger effect = lower value 1 | locus YOR070C, strain gyp1, stronger effect = lower value 0.998 | locus YOR080W, strain dia2, stronger effect = lower value 1.01 | locus YOR083W, strain WHI5, stronger effect = lower value 0.965 | locus YOR106W, strain vam3, stronger effect = lower value 0.972 | locus YOR136W, strain idh2, stronger effect = lower value 1 | locus YOR144C, strain elg1, stronger effect = lower value 0.999 | locus YOR184W, strain ser1, stronger effect = lower value 1.03 | locus YOR231W, strain MKK1, stronger effect = lower value 0.956 | locus YOR265W, strain rbl2, stronger effect = lower value 0.989 | locus YOR270C, strain vph1, stronger effect = lower value 0.915 | locus YOR290C, strain snf2, stronger effect = lower value 0.95 | locus YOR316C, strain cot1, stronger effect = lower value 0.995 | locus YPL051W, strain arl3, stronger effect = lower value 0.966 | locus YPL078C, strain atp4, stronger effect = lower value 0.954 | locus YPL106C, strain sse1, stronger effect = lower value 0.982 | locus YPL240C, strain hsp82, stronger effect = lower value 1 | locus YPL256C, strain CLN2, stronger effect = lower value 0.978 | locus YPR119W, strain clb2, stronger effect = lower value 0.988 | locus YPR141C, strain kar3, stronger effect = lower value 0.993 | locus YPR163C, strain tif3, stronger effect = lower value 0.986 | locus YPR167C, strain met16, stronger effect = lower value 0.991 | strain wtn01, stronger effect = lower value 0.991
active: locus YDR195W, strain ref2 1.16 [resistant] | locus YER155C, strain BEM2 (second series), stronger effect = lower value 0.8
